Experimental findings from the supplement of paper PMC9925115 are described below.

Counter-ions that a name gives are not always drawn.

The test system of this assay is FLX1 + dox-induced PRKAR1A G325D. Nature of the assay: difference in log2 fold change of viability vs plate median (dox-induced PRKAR1A G325D minus uninduced); higher = compound less effective when PKA is inhibited. As to conditions: concentration: not stated (2 or 5 uM); 5 days. How it is done:
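For each plate a log2 fold change vs the plate median was derived, and the values without dox were subtracted from those with dox, averaged over three biological replicates.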

As to `CN1CC[C@H](c2c(O)cc(O)c3c(=O)cc(-c4ccccc4Cl)oc23)[C@H](O)C1` [Flavopiridol (Alvocidib)], the “difference in log2 fold change of viability” value (“difference in log2 fold change” for short) was found to be 0.251.

As to `CCS(=O)(=O)Nc1ccc2c(c1)/C(=C(/Nc1ccc(CN3CCCCC3)cc1)c1ccccc1)C(=O)N2` [Hesperadin], the “difference in log2 fold change” value is -0.105.

For `CCOc1cc(N2CCC(O)CC2)ccc1Nc1ncc2c(n1)N(C)c1ccccc1C(=O)N2C`, the “difference in log2 fold change” value stood at 0.697.

As to `Cn1c(=O)c(F)c(Nc2ccc(I)cc2F)c2c(=O)n(C[C@@H](O)CO)cnc21`, the “difference in log2 fold change” value is -1.3.

With `CC[C@H](Nc1ncnc2[nH]cnc12)c1nc2cccc(F)c2c(=O)n1-c1ccccc1` [Idelalisib (CAL-101, GS-1101)], the “difference in log2 fold change” value was 0.00653.

Consider `CN1CCC(CNc2ccc3ncc(-c4cccc(OC(F)(F)F)c4)n3n2)CC1` [SGI-1776 free base], for which the “difference in log2 fold change” value was -0.0813.

Consider `O=C(Nc1cc(C(F)(F)F)cc(C(F)(F)F)c1)c1cc(Cl)ccc1O`, for which the “difference in log2 fold change” value is -0.138.

With `C[C@H](NC(=O)/C(C#N)=C/c1cccc(Br)n1)c1ccccc1`, the “difference in log2 fold change” value is -0.381.

As for `O=S(=O)(c1cccc2cnccc12)N1CCCNCC1` [Fasudil (HA-1077) HCl], the “difference in log2 fold change” value was -0.15.

With `O=C(O)c1ccc(Nc2ncc3c(n2)-c2ccc(Cl)cc2C(c2c(F)cccc2F)=NC3)cc1`, the “difference in log2 fold change” value was -0.0396.

Regarding `CCCS(=O)(=O)Nc1ccc(F)c(C(=O)c2c[nH]c3ncc(Cl)cc23)c1F`, the “difference in log2 fold change” value came to 0.333.

Turning to `CN1CCN(c2ccc3nc(-c4c(N)c5c(F)cccc5[nH]c4=O)[nH]c3c2)CC1` [Dovitinib (TKI-258) Dilactic Acid], the “difference in log2 fold change” value was -0.364.

Consider `CC(C)(C)NS(=O)(=O)c1cncc(-c2cc(F)c3nc(N)nn3c2)c1`, for which the “difference in log2 fold change” value is -0.0394.
